Assay [1] can be described thus: ACEA_ER_80hr: ACEA Biosciences xCELLigence Real-Time Cell Analysis on Estrogen Receptor Agonism for Proliferation (AID 2282667; active = hit-call score of the fitted dose curve at least 0.9, where 1 is the maximum). To be noted: T47D proliferation, impedance (xCELLigence), 80 h. The essentials: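 Real-time impedance growth kinetics of human T-47D breast cells read 80 h after dosing, gain-of-signal fitted relative to DMSO. Compounds: 1:4 serial series, top final concentration 100 uM, n = 2.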

Assay [2] can be described thus: APR_HepG2_CellCycleArrest_24hr: Apredica 24-hour HepG2 Assay for Cell Cycle Arrest (AID 2282905).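 Note: cell cycle arrest scored as ratio of 2N to 4N nuclear DNA content.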 To be noted: imaging, actives raise or lower the signal. Put shortly:
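Readout: Hoechst 33342 nuclear DNA content by high-content fluorescent imaging, six images/well, 20x. Human HepG2 liver cells, 24 hr compound exposure, 0.39–200 uM, final DMSO 0.5% v/v. Gain or loss fitted relative to DMSO baseline.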

Assay [3] in a line: APR_HepG2_NuclearSize_24hr: Apredica 24-hour HepG2 Assay for Nuclear Size (AID 2282907). As to conditions: high-content imaging, actives raise or lower the signal. Put shortly: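 Read-out: nuclear diameter from Hoechst 33342 (2 ug/mL) imaging of fixed HepG2 cells, 20x, six fields/well. Compounds ran at 0.39–200 uM for 24 hr, 0.5% DMSO final. Gain or loss was fitted bidirectionally relative to the DMSO baseline.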

Assay [4] is described as follows: APR_HepG2_CellLoss_24hr: Apredica 24-hour HepG2 Assay for Cell Loss (AID 2282908).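 For AC50: fit in both directions so a hit may be cell loss or gain.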 To be noted: high-content imaging. Put shortly: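 Read-out: Hoechst 33342-stained nuclei counted by automated fluorescence imaging after formaldehyde fixation and Triton permeabilization. Ten concentrations, 0.39 to 200 uM, duplicate wells, 0.5% DMSO final. Gain or loss of signal fitted relative to DMSO baseline.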

The nature of assay [5]: APR_HepG2_MitoticArrest_24hr: Apredica 24-hour HepG2 Assay for Mitotic Arrest (AID 2282910). To be noted: high-content imaging, actives raise or lower the signal. Put shortly: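 High-content imaging of fixed HepG2 cells labeled with Hoechst 33342 and anti-phospho-histone H3, after 24 h treatment. Ten concentrations 0.39 to 200 uM in duplicate, final DMSO 0.5%; changes fitted both directions relative to DMSO.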

A short description of assay [6]: APR_HepG2_MitoMembPot_24hr: Apredica 24-hour HepG2 Assay for Mitochondrial Membrane Potential (AID 2282911). To be noted: imaging, actives raise or lower the signal. The essentials:
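Mitochondrial membrane potential imaged via MitoTracker Red CMXRos (250 nM, 30 min pre-fixation) in fixed HepG2 cells with Hoechst nuclear identification. Ten concentrations 0.39–200 uM, 24 h treatment, 0.5% DMSO; CCCP as positive control.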

A short description of assay [7]: APR_HepG2_MitoMass_24hr: Apredica 24-hour HepG2 Assay for Mitochondrial Mass (AID 2282912). As to conditions: high-content imaging, actives raise or lower the signal. Put shortly: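 HepG2, 24 hr dosing, 10 concentrations 0.39–200 uM in duplicate, DMSO 0.5% final. MitoTracker Red CMXRos 250 nM, 30 min pre-fix; 3.7% formaldehyde fix. Imaging-based fluorescence intensity; gain/loss fit vs DMSO baseline.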

Assay [8] is described as follows: APR_HepG2_CellLoss_72hr: Apredica 72-hour HepG2 Assay for Cell Loss (AID 2282915). To be noted: high-content imaging. The essentials:
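Cell number comes from Hoechst 33342-labelled nuclei, imaged at 20x after 3.7% formaldehyde fixation. Dosing was 0.39–200 uM, ten concentrations in duplicate, 0.5% DMSO final, for 72 h. Bidirectional fit relative to DMSO baseline.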

The nature of assay [9]: APR_HepG2_P-H2AX_72hr: Apredica 72-hour HepG2 Assay for H2AX Phosphorylation (AID 2282916).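 Note: phospho-histone H2A.x immunostain intensity per cell marking DNA damage.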 To be noted: imaging, actives raise or lower the signal. The essentials:
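Readout: phospho-H2A.x immunofluorescence (FITC secondary) plus Hoechst nuclear stain, high-content imaging at 20x, six fields/well. HepG2, 72 hr compound exposure, 0.39–200 uM, final DMSO 0.5% v/v. Gain or loss fitted relative to DMSO baseline.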

Assay [10] can be described thus: APR_HepG2_MitoticArrest_72hr: Apredica 72-hour HepG2 Assay for Mitotic Arrest (AID 2282918). As to conditions: high-content imaging, actives raise or lower the signal. The essentials: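 High-content imaging of fixed human HepG2 cells after 72 h compound exposure (0.39–200 uM, duplicates, 0.5% DMSO); mitotic arrest scored from phospho-histone H3 and nuclear Hoechst staining relative to DMSO.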

A short description of assay [11]: APR_HepG2_P-H2AX_24hr: Apredica 24-hour HepG2 Assay for H2AX Phosphorylation (AID 2282920). As to conditions: high-content imaging, actives raise or lower the signal. The essentials:
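High-content imaging of phospho-histone H2A.x immunofluorescence, nuclei counterstained with Hoechst 33342, in fixed HepG2 cells. Compounds ran 0.39–200 uM in duplicate for 24 h, final DMSO 0.5%. Signal change fitted both directions against DMSO.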

The nature of assay [12]: APR_HepG2_StressKinase_72hr: Apredica 72-hour HepG2 Assay for Stress Kinase (AID 2282921). To be noted: HepG2 stress kinase (phospho-c-Jun) imaging, actives raise or lower the signal. The essentials: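 Phospho-c-Jun immunofluorescence measured by high-content imaging at 20x, six fields per well; bidirectional curve fitting against DMSO as baseline. Dosing: 0.39–200 uM, 72 h, 0.5% DMSO final.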

Assay [13] is described as follows: APR_HepG2_StressKinase_24hr: Apredica 24-hour HepG2 Assay for Stress Kinase (AID 2282922). To be noted: HepG2 stress kinase (phospho-c-Jun) imaging, actives raise or lower the signal. The essentials: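 High-content imaging of phospho-c-Jun immunofluorescence in fixed, permeabilized HepG2 cells after 24 h dosing. Ten concentrations, 0.39 to 200 uM, run in duplicate at 0.5% v/v DMSO; gain or loss of signal versus DMSO.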

Assay [14] in a line: APR_HepG2_NuclearSize_72hr: Apredica 72-hour HepG2 Assay for Nuclear Size (AID 2282925). To be noted: high-content imaging, actives raise or lower the signal. The essentials:
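Nuclear size was read by high-content imaging of Hoechst 33342 stain after formaldehyde fixation. Compounds ran 72 h on HepG2 at 0.39 to 200 uM, with final DMSO 0.5% v/v. Curves fitted both directions relative to DMSO control.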

The nature of assay [15]: APR_HepG2_MicrotubuleCSK_24hr: Apredica 24-hour HepG2 Assay for Microtubule CSK Stabilty (AID 2282909). As to conditions: HepG2 microtubule cytoskeleton imaging, actives raise or lower the signal. Put shortly:
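Read-out: alpha-tubulin immunofluorescence intensity by automated high-content imaging of fixed HepG2 cells after 24 h compound treatment. Ten concentrations, 0.39 to 200 uM, in duplicate; DMSO 0.5% v/v. Taxol positive control; DMSO-normalized bidirectional curve fitting.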

Assay [16] can be described thus: APR_HepG2_p53Act_24hr: Apredica 24-hour HepG2 Assay for p53 Activation (AID 2282913).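 Note: p53 protein immunofluorescence averaged per cell in HepG2 with Hoechst nuclei.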 As to conditions: high-content imaging, actives raise or lower the signal. Put shortly: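 Fluorescence imaging of formaldehyde-fixed HepG2 cells labelled for p53 and with Hoechst, 24 h after dosing (0.39–200 uM, duplicate wells, 0.5% v/v DMSO). Signal fitted in both directions relative to DMSO.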

A short description of assay [17]: APR_HepG2_CellCycleArrest_72hr: Apredica 72-hour HepG2 Assay for Cell Cycle Arrest (AID 2282914). As to conditions: high-content imaging, actives raise or lower the signal. Put shortly: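 Read-out: nuclear DNA content from Hoechst 33342 high-content imaging (20x, six fields/well) after 3.7% formaldehyde fixation, fitted bidirectionally against DMSO. Treatment was 72 h in HepG2, ten concentrations 0.39–200 uM, duplicate, 0.5% DMSO.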

The nature of assay [18]: APR_HepG2_p53Act_72hr: Apredica 72-hour HepG2 Assay for p53 Activation (AID 2282923).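 Note: average cellular p53 protein immunofluorescence intensity in HepG2 cells.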 To be noted: high-content imaging, actives raise or lower the signal. Put shortly:
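Readout: p53 immunofluorescence quantified by automated high-content imaging at 20x, six fields per well, nuclei located via Hoechst. Dosing ran 72 hr over ten concentrations from 0.39 to 200 uM; bidirectional curve fitting against DMSO baseline.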

Data on 25 compounds can be found in PubChem BioAssay (EPA / NIEHS).

Inconclusive results are not listed. Calls of active or inactive are those of the source. Rule for the calls, unless noted: active = hit-call score of the fitted dose curve at least 0.9, where 1 is the maximum; inactive = score below 0.9.

`O=C(O)C=CC(F)(C(F)(F)F)C(F)(F)F`: the compound was classed as inactive in assay [1].

For the compound `CCOP(=S)(Oc1ccc([N+](=O)[O-])cc1)c1ccccc1` (centres undefined), the outcome in assay [1], in [2], in assay [3], in assay [5], in [6] and in [7] was inactive. For the same compound, the compound was classed as inactive in assay [9], in [10], in assay [11], in assay [12], in assay [13] and in assay [14]. Moreover, the AC50 in assay [4] is 41.1 µM (active); in [8] it was 27.7 µM (active).

For `C/C(=N\NC(=O)Nc1cc(F)cc(F)c1)c1ncccc1C(=O)O`, in [1], the AC50 is 0.265 µM (active).

Consider `N#Cc1c(-c2ccc(Cl)cc2)[nH]c(C(F)(F)F)c1Br`, for which the outcome in [1] was inactive.

Take `N#Cc1ccc(O)cc1`: the outcome in assay [1] was inactive.

Consider `Cc1c([N+](=O)[O-])cc2c(c1[N+](=O)[O-])C(C)(C)CC2(C)C`, for which, in [1], the call was inactive.

In the case of `CC1=C(C(=O)Nc2ccccc2)S(=O)(=O)CCO1`, the AC50 in assay [1] is 0.267 µM (active).

On to `Nc1ccc2ccccc2c1`, for which the compound was called inactive in assay [1], in assay [2], in assay [3], in [4], in [15] and in assay [7]. In addition, the call in assay [16], in [8], in assay [9], in assay [10], in assay [11] and in assay [12] was inactive. Besides, the call in assay [13], in assay [18] and in assay [14] was inactive. In addition, the AC50 was 52.5 µM (active) in assay [6] and 88.9 µM (active) in assay [17].

Regarding `CCOP(=S)(S)OCC`, the compound was called inactive in [1].

In the case of `CCCCOCCOP(=O)(OCCOCCCC)OCCOCCCC`, the AC50 in assay [1] was 10.5 µM (active).

`CC(C)Nc1ccc(Nc2ccccc2)cc1`: the result in assay [1] was inactive.

With `CCCCOCC1CO1` (centres undefined), in [1], the compound was called inactive.

Take `Cc1ccc2c(c1N)C(=O)c1ccccc1C2=O`: in [1], the result was inactive.

With `O=C(O)CF`, the compound was called inactive in [1].

Regarding `NNC(N)=S`, in assay [1], the compound was classed as inactive.

As to `OCC(F)(F)OC(F)(F)C(F)(F)OC(F)(F)C(F)(F)OC(F)(F)F`, the outcome in assay [1] was inactive.

Regarding `CCCCN(CC)C(=O)SCCC`, in [1], the outcome was inactive.

Take `Oc1ccc(I)cc1`: the compound was classed as inactive in assay [1].

For the compound `N#Cc1cc([N+](=O)[O-])ccc1N`, the outcome in assay [1] was inactive.

For `FC(F)(F)c1ccc(Cl)cc1`, in [1], the result was inactive.

In the case of `Cc1ccc(N)cc1N`, the compound was classed as inactive in assay [1], in assay [2], in [3], in assay [4], in [5] and in assay [6]. For the same compound, the result in assay [7], in assay [16], in assay [8], in assay [9], in [10] and in [11] was inactive. Moreover, the call in assay [12], in [13], in assay [18] and in assay [14] was inactive.

In the case of `c1nc[nH]n1`, the call in assay [1], in [2], in [3], in [4], in [5] and in assay [6] was inactive. The result in [7], in assay [16], in [8], in assay [9], in [10] and in assay [11] was inactive. For the same compound, the compound was called inactive in [12], in assay [13], in assay [18] and in assay [14].

Take `COC(=O)C(F)(F)C(F)(F)OC(F)(C(F)(F)F)C(F)(F)OC(F)=C(F)F` (centres undefined): the result in assay [1] was inactive.

In the case of `O=C(O)C(F)(F)OC(F)(F)C(F)(F)OC(F)(F)C(=O)O`, the outcome in assay [1] was inactive.

Take `CC(O)C(F)(F)C(F)(F)F` (centres undefined): the outcome in assay [1] was inactive.

The term AC50 denotes the concentration giving half of the maximal activity seen.
